The source of these data is PubChem BioAssay (NCATS).

The structures appear in SMILES notation. Records with an inconclusive call do not appear. Where a call stands in place of a potency, no number is given. Activity calls are given as the source filed them. Calls come from the whole dose curve; as a rule, active = well fitted cell-killing curve with a large enough effect; inconclusive = small, poorly fitted or top-dose-only effect; inactive = no such curve, though single readings can be large or run the other way.
Potency is the fitted concentration of half-maximal effect.

This assay in a line: qHTS of pediatric cancer cell lines to identify multiple opportunities for drug repurposing: Primary screen for Rh41 cells (AID 1347108). Note: nearly all actives have a fitted effect of over 70% in size. The settings on record: Rh41 rhabdomyosarcoma viability, CellTiter-Glo luminescence, 48 h; series mostly up to 46 µM. An outline of the steps: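 Cells seeded at 500-1,000 cells/well in growth media, rested 5 hours at 37 degrees C, 5% CO2, then dosed; MIPE compounds at 11-point (from 0.78 nM) and NPC at 8-point (from 0.59 nM) final concentrations. Viability by CellTiter-Glo luminescence after 48 hours.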
On to `NC(=O)c1ncn([C@@H]2O[C@H](CO)[C@@H](O)[C@H]2O)n1`, for which the Potency result was “inactive”. For `COC(=O)C1=C(C)NC(C)=C(C(=O)OC)C1c1ccccc1[N+](=O)[O-]` the value was “inactive”; for `CCN(CC)CCOC(=O)C1(C2CCCCC2)CCCCC1`, “inactive”. For `CN(C)CCC=C1c2ccccc2CCc2ccccc21` the value was “inactive”. Under `O=C(O)COc1nn(Cc2ccccc2)c2ccccc12` stands “inactive”; under `C[C@]12CC[C@@H]3c4ccc(O)cc4CC[C@H]3[C@@H]1CCC2=O`, “inactive”; under `Cc1cc(C(C#N)c2ccc(Cl)cc2)c(Cl)cc1NC(=O)c1cc(I)cc(I)c1O` (stereo not given), “inactive”. For the compound `Nc1ncnc2c1ncn2[C@@H]1O[C@H](CO)[C@@H](O)[C@H]1O`, the Potency entry was “inactive”. Under `CSc1ccc2c(c1)C(N1CCN(C)CC1)Cc1ccccc1S2` (stereo not given) stands “inactive”; under `CC(C(O)c1ccc(O)cc1)N1CCC(Cc2ccccc2)CC1` (stereo not given), “inactive”.

For `CCCCN(CCCC)CC(O)c1cc(Cl)cc2c1-c1ccc(Cl)cc1/C2=C/c1ccc(Cl)cc1` (stereo not given), the Potency entry was “inactive”. For `CCCCOc1cc(C(=O)OCCN(CC)CC)ccc1N`, the Potency entry was “inactive”. For `CN(C)CCN(Cc1ccccc1)c1ccccn1` the value was “inactive”. Under `CCN(CC)CCNC(=O)c1c(C)[nH]c(/C=C2\C(=O)Nc3ccc(F)cc32)c1C` stands 21.1 µM (active); under `CC(CN(C)C)CN1c2ccccc2CCc2ccccc21` (stereo not given), “inactive”.
